The results in this text go back to PubChem BioAssay (Tox21).

SMILES strings stand for the structures. Unmarked numbers belong to inactive results. Inconclusive results are not listed. Active and inactive are the calls of the source. Calls come from the whole dose curve; as a rule, active = well fitted curve in the direction sought with a large enough effect in the repeat runs; inconclusive = weak or mixed curves; inactive = no such curve, though single readings can be large; an effect the other way counts as inactive or inconclusive.

The nature of assay [1]: A CellTox Green Cytotoxicity Assay to monitor cytotoxicity in HepG2 cells - 0 hour (AID 1224882). Note: nearly all actives have a fitted effect of over 35% in size. The essentials:
(§1)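 Fluorescent DNA-binding dye, 600 HepG2 cells/well, 5 h preincubation then compound in DMSO; same plates read at 0–40 h, 37 C.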

A short description of assay [2]: A CellTox Green Cytotoxicity Assay to monitor cytotoxicity in HepG2 cells - 32 hour (AID 1224883). Note: nearly all actives have a fitted effect of over 50% in size. Note: potency is the fitted concentration of half-maximal effect. The essentials: as §1
A short description of assay [3]: A CellTox Green Cytotoxicity Assay to monitor cytotoxicity in HEK293 cells - 8 hour (AID 1224884). Note: nearly all actives have a fitted effect of over 35% in size. The method, boiled down:
(§2)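 Homogeneous no-lysis format: HEK293 cell suspension mixed with CellTox Green reagent, seeded, incubated 5 h at 37 C/5% CO2, then dosed by pintool with compound in DMSO.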

Assay [4] can be described thus: qHTS RealTime-Glo MT Cell Viability Assay in HepG2 cells - 16 hour (AID 1224885). Note: nearly all actives have a fitted effect of over 50% in size. The essentials: (§3)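 Real-time, nonlytic viability: 600 HepG2 cells/well mixed with NanoLuc enzyme plus prosubstrate; 5 h settle, compound (DMSO) added by pintool; luminescence monitored over 40 h at 37 C.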
Background: In qHTS, concentration-response curves come from the screen itself.

Assay [5] is described as follows: A CellTox Green Cytotoxicity Assay to monitor cytotoxicity in HEK293 cells - 16 hour (AID 1224888). Note: nearly all actives have a fitted effect of over 35% in size. Note: potency is the fitted concentration of half-maximal effect. The essentials: as §2
Assay [6] in a line: qHTS RealTime-Glo MT Cell Viability Assay in HepG2 cells - 0 hour (AID 1224889). Note: nearly all actives have a fitted effect of over 50% in size. The essentials: as §3
Assay [7] can be described thus: qHTS assay to identify small molecule antagonists of the estrogen receptor alpha (ER-alpha) signaling pathway using the BG1 cell line in the presence of 0.1 nM 17-beta-estradiol - cell viability counter screen (AID 1259241). Note: nearly all actives have a fitted effect of over 40% in size. The method, boiled down: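 Following 5 days in phenol red-free medium with charcoal-stripped serum, VM7Luc4E2 cells received test compounds alongside 0.1 nM 17beta-estradiol (final) at 37C for 22 hr. Live cells were then quantified via protease-substrate fluorescence.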

Assay [8] can be described thus: A CellTox Green Cytotoxicity Assay to monitor cytotoxicity in HepG2 cells - 8 hour (AID 1224890). Note: nearly all actives have a fitted effect of over 45% in size. The essentials:
as §1

Assay [9] is described as follows: qHTS RealTime-Glo MT Cell Viability Assay in HEK293 cells - 24 hour (AID 1224886). Note: nearly all actives have a fitted effect of over 50% in size. Note: potency is the fitted concentration of half-maximal effect. The method, boiled down: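 Cells + reagent dispensed (600 cells/well, HEK293) → 5 h at 37 C/5% CO2 → 23 nL compound in DMSO pinned → 40 h at 37 C → luminescence read at 0, 8, 16, 24, 32, 40 h.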
A short description of assay [10]: qHTS RealTime-Glo MT Cell Viability Assay in HEK293 cells - 8 hour (AID 1224887). Note: nearly all actives have a fitted effect of over 50% in size. Note: potency is the fitted concentration of half-maximal effect. The essentials:
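Measured as luminescence from the same continuously cultured HEK293 wells at successive time points (0, 8, 16, 24, 32, 40 h) after compound addition. Reagent present from seeding; dosing at 5 h; incubation 37 C.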

Take `O=C(CCCN1CCC(n2c(=O)[nH]c3ccccc32)CC1)c1ccc(F)cc1`: the call in assay [1] and in [7] was inactive. In addition, the Potency result in assay [2], in assay [3], in assay [4], in assay [5] and in [6] was “inactive” in each case.
`CC(C)CC(N(C)C)C1(c2ccc(Cl)cc2)CCC1` (stereo not drawn): the outcome in [1] and in assay [7] was inactive. For the same compound, the Potency result in assay [4], in assay [6] and in assay [8] was “inactive” in each case. Further, the Potency in [5] was 21.3 µM (active).
For `CC(C)(C)NCC(O)c1cc(Cl)c(N)c(Cl)c1` (stereo not drawn), the compound was called inactive in assay [1]. The Potency result in [2], in assay [4], in [9], in [10], in [5] and in [6] was “inactive” throughout. Besides, the Potency result in [8] was “inactive”.
As to `COc1ccc(C(=O)N2CCCC2=O)cc1`, the result in assay [1] and in assay [7] was inactive. Also, the Potency result in [3], in [4], in assay [9], in assay [10], in assay [5] and in [6] was “inactive” throughout. Also, in [8], the Potency result was “inactive”.
For `C=CCC1=C(C)[C@@H](OC(=O)[C@@H]2[C@@H](C=C(C)C)C2(C)C)CC1=O`, the call in [1] was inactive. The values for the Potency in assay [2], in assay [9] and in assay [10] were 49 µM (active), 12.3 µM (active) and 6.92 µM (active), respectively. Also, the Potency result in [3], in assay [5], in assay [6] and in assay [8] was “inactive” throughout.
For `CCN(CC)CCOC(=O)C(C)(c1ccccc1)c1ccccc1`, the Potency entry in assay [3], in assay [4], in [10], in assay [5], in assay [6] and in assay [8] was “inactive” throughout. In addition, the result in assay [7] was inactive.
Regarding `CSc1nc(N=[N+]=[N-])nc(NC(C)C)n1`, the compound was called inactive in assay [1] and in [7]. The Potency entry in assay [2], in [3], in assay [4], in assay [5], in assay [6] and in assay [8] was “inactive” throughout.
For the compound `[Cl][Sn]([Cl])([Cl])[Cl]`, the result in assay [1] and in [7] was inactive. The Potency result in [2], in assay [3], in [4], in [10], in assay [6] and in assay [8] was “inactive” throughout.
On to `CC(C)NCC(O)c1ccc(N)c(C#N)c1` (stereo not drawn), for which the compound was classed as inactive in assay [1] and in assay [7]. Further, the Potency result in assay [2], in assay [3], in [4], in [10] and in assay [6] was “inactive” throughout.
Regarding `COP(=S)(OC)Oc1ccc(S(N)(=O)=O)cc1`, the outcome in [1] and in assay [7] was inactive. The Potency entry in [2], in assay [9], in [10], in assay [5] and in assay [8] was “inactive” throughout.
As for `CCCCOC(=O)c1ccccc1N`, the result in assay [1] and in assay [7] was inactive. The Potency entry in assay [3], in assay [4], in [10], in assay [6] and in assay [8] was “inactive” in each case.
Consider `COc1ncc(F)c2nc(S(=O)(=O)Nc3c(F)cccc3F)nn12`, for which the result in [1] and in assay [7] was inactive. Besides, the Potency entry in assay [2], in assay [4], in [9], in assay [10] and in [6] was “inactive” throughout.
With `[As]#[In]`, the compound was called inactive in assay [1] and in assay [7]. For the same compound, the Potency entry in assay [3], in assay [4], in assay [10], in assay [5], in assay [6] and in [8] was “inactive” in each case.
Regarding `CCCCc1c(C)nc(NCC)[nH]c1=O`, the call in assay [1] and in [7] was inactive. Also, the Potency result in assay [3], in [4], in assay [5], in assay [6] and in [8] was “inactive” in each case. Also, in assay [10], the Potency was 21.9 µM (active).
`CC1COC2(c3ccccc3Cl)c3cc(Cl)ccc3NC(=O)CN12` (stereo not drawn): the compound was called inactive in assay [1] and in assay [7]. Also, the Potency result in assay [3], in [4], in [10], in assay [5], in assay [6] and in [8] was “inactive” each time.
As to `CC(C(O)c1ccccc1)N(C)C/C=C/c1ccccc1` (stereo not drawn), the outcome in assay [1] and in assay [7] was inactive. In addition, the Potency result in assay [3], in assay [4], in assay [9], in assay [10], in [5] and in assay [6] was “inactive” throughout. The Potency result in assay [8] is “inactive”.
For `CCOP(=O)(N=C1SCCS1)OCC`, the call in assay [1] and in [7] was inactive. For the same compound, the Potency result in [2], in [4], in [9], in assay [10], in [5] and in [6] was “inactive” each time. Besides, the Potency entry in [8] was “inactive”.
On to `ClC(Cl)C(Cl)Cl`, for which the compound was classed as inactive in assay [1] and in assay [7]. The Potency result in assay [3], in assay [4], in [9], in [10] and in assay [6] was “inactive” in each case.
As for `COC(=O)C1=CCCN(C)C1`, the outcome in assay [1] and in assay [7] was inactive. The Potency result in assay [3], in [4], in assay [9], in [10], in assay [5] and in assay [6] was “inactive” in each case. Also, in [8], the Potency entry was “inactive”.
In the case of `CCc1cc2c(s1)-n1c(C)nnc1CN=C2c1ccccc1Cl`, the outcome in [1] and in assay [7] was inactive. Also, the Potency entry in assay [2], in assay [4], in assay [9], in assay [10], in assay [6] and in assay [8] was “inactive” throughout.
`c1coc(-c2nc3ccccc3[nH]2)c1`: the call in assay [1] and in assay [7] was inactive. Moreover, the Potency entry in [2], in [3], in assay [4], in assay [5], in assay [6] and in assay [8] was “inactive” in each case.
`CC(=O)C(Cl)Cl`: the result in assay [1] and in [7] was inactive. The Potency result in [3], in assay [4], in assay [9], in assay [10], in assay [5] and in [6] was “inactive” each time. In assay [8], the Potency entry is “inactive”.
With `O=C(Nc1ccccc1)N(Cc1ccc(Cl)cc1)C1CCCC1`, the call in assay [1] and in assay [7] was inactive. Also, the Potency entry in assay [2], in [3], in [5] and in [6] was “inactive” each time. The figures for the Potency in assay [9] and in assay [10] were 21.9 µM (active) and 24.5 µM (active), respectively.
Turning to `CCCSP(=O)(OCC)Oc1ccc(Br)cc1Cl` (stereo not drawn), the result in assay [1] and in [7] was inactive. Also, the Potency result in [2], in assay [3], in assay [4], in [10], in assay [6] and in assay [8] was “inactive” in each case.
Take `CCOC(=O)N(C)C(=O)CSP(=S)(OCC)OCC`: the compound was classed as inactive in assay [1] and in [7]. For the same compound, the Potency result in [2], in [4], in assay [9], in assay [10], in [5] and in assay [8] was “inactive” in each case.
As for `Fc1ccc(C2(Cn3cncn3)OC2c2ccccc2Cl)cc1` (stereo not drawn), the outcome in assay [1] and in assay [7] was inactive. For the same compound, the Potency entry in assay [3], in assay [4], in assay [6] and in [8] was “inactive” throughout. Also, the Potency in assay [9] is 43.6 µM (active).
Take `CC1(C(=O)Nc2ccc(O)c(Cl)c2Cl)CCCCC1`: the result in assay [1] and in assay [7] was inactive. The Potency entry in assay [3], in assay [4], in [5] and in [6] was “inactive” each time.
In the case of `COc1cccc2c1cc([N+](=O)[O-])c1c(C(=O)O)cc3c(c12)OCO3`, the call in assay [1] was inactive. Besides, the Potency result in [3], in [4], in assay [10], in assay [5] and in assay [8] was “inactive” throughout. Besides, the Potency in assay [9] is 3.09 µM (active).
With `Cc1ncc2n1-c1ccc(Cl)cc1C(c1ccccc1F)=NC2`, the call in assay [1] and in [7] was inactive. Further, the Potency result in [2], in assay [4], in assay [10], in [5] and in assay [6] was “inactive” in each case.
For the compound `c1ccc(N2CCNCC2)cc1`, the Potency entry in assay [2], in assay [3], in assay [4], in [9], in assay [10] and in [5] was “inactive” each time. For the same compound, the Potency result in assay [6] and in assay [8] was “inactive” throughout. Moreover, the outcome in [7] was inactive.
Regarding `ClCC(Cl)Cl`, the result in assay [1] and in assay [7] was inactive. The Potency entry in assay [2], in assay [4], in [9], in assay [10], in [5] and in [6] was “inactive” throughout. In addition, in assay [8], the Potency result is “inactive”.
Turning to `C[C@H]1CCC[C@H](O)CCCCCc2cc(O)cc(O)c2C(=O)O1`, the result in assay [1] and in [7] was inactive. The Potency entry in assay [3], in [4], in assay [5], in assay [6] and in [8] was “inactive” in each case. In addition, the figures for the Potency in assay [9] and in [10] were 34.9 µM (active) and 27.7 µM (active), respectively.
As for `COc1cc(OC)nc(NC(=O)NS(=O)(=O)c2ncccc2OCC(F)(F)F)n1`, the call in [1] and in assay [7] was inactive. Further, the Potency result in [2], in [3], in assay [4], in [10] and in assay [6] was “inactive” each time.
Take `CC(CC(C#N)(c1ccccc1)c1ccccc1)N(C)C` (stereo not drawn): the call in assay [1] and in [7] was inactive. For the same compound, the Potency entry in assay [3], in [4], in [10], in assay [5] and in [6] was “inactive” throughout.
`O=C(N[C@H]1CN2CCC1CC2)c1cc2ccoc2cn1`: the result in [1] and in [7] was inactive. Besides, the Potency entry in assay [3], in assay [4], in assay [9], in assay [10], in assay [5] and in [6] was “inactive” in each case. The Potency result in [8] is “inactive”.
